# In the supplement of paper PMC8728848:
# The entries come from a sample that favours the strongest signals as a whole.
# Legend:
# Assay in all cases: glycan array binding signal (z-score within array); higher = stronger binding
# Conditions in all cases: glycan notation: IUPAC condensed, linker removed
# [1] = molecular target: Fuc(a1-2)Gal
# How it was run: (§1)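 The binding signal is a Z-score computed within each array. Data were drawn from 3228 arrays in the Consortium for Functional Glycomics database, restricted to those with a known protein sequence. Scores were averaged over arrays of the same protein sequence at different concentrations or buffers, and over linkers, and negative values can be taken as non-binding.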
# [2] = molecular target: Fuc(a1-2)Gal(b1-3)GlcNAc6S
# How it was run: as §1
# [3] = molecular target: Fuc(a1-2)Gal6S(b1-3)GlcNAc
# How it was run: as §1
# [4] = molecular target: Fuc(a1-2)[Gal(a1-3)]Gal(b1-3)GlcNAc
# How it was run: as §1
# [5] = molecular target: Fuc(a1-2)[Gal(a1-3)]Gal(b1-3)GlcNAc(b1-3)GalNAc
# How it was run: as §1
# [6] = molecular target: Fuc(a1-2)[Gal(a1-3)]Gal(b1-4)[Fuc(a1-3)]Glc
# How it was run: as §1
# [7] = molecular target: Fuc(a1-2)[GalNAc(a1-3)]Gal(b1-4)GlcNAc(b1-2)Man(a1-3)[GalNAc(a1-3)[Fuc(a1-2)]Gal(b1-4)GlcNAc(b1-2)Man(a1-6)]Man(b1-4)GlcNAc(b1-4)GlcNAc
# How it was run: as §1
# [8] = molecular target: Fuc(a1-3)[Gal(b1-4)]GlcNAc(b1-2)Man(a1-3)[Fuc(a1-3)[Gal(b1-4)]GlcNAc(b1-2)Man(a1-6)]Man(b1-4)GlcNAc(b1-4)[Fuc(a1-6)]GlcNAc
# How it was run: as §1
# [9] = molecular target: Fuc(a1-3)[Gal3S(b1-4)]Glc6S
# How it was run: as §1
# [10] = molecular target: Fuc(a1-4)GlcNAc
# How it was run: as §1
# [11] = molecular target: Gal(a1-4)Gal(b1-4)GlcNAc
# How it was run: as §1
# [12] = molecular target: Gal(a1-4)Gal(b1-4)GlcNAc(b1-3)Gal(b1-4)Glc
# How it was run: as §1
# [13] = molecular target: Gal(b1-3)GlcNAc(b1-3)Gal(b1-4)GlcNAc(b1-3)Gal(b1-4)GlcNAc(b1-2)[Gal(b1-3)GlcNAc(b1-3)Gal(b1-4)GlcNAc(b1-3)Gal(b1-4)GlcNAc(b1-6)]Man(a1-6)[Gal(b1-3)GlcNAc(b1-3)Gal(b1-4)GlcNAc(b1-3)Gal(b1-4)GlcNAc(b1-2)Man(a1-3)]Man(b1-4)GlcNAc(b1-4)[Fuc(a1-6)]GlcNAc
# How it was run: as §1
# [14] = molecular target: Gal(b1-3)GlcNAc(b1-3)Gal(b1-4)[Fuc(a1-3)]GlcNAc(b1-6)[Gal(b1-3)GlcNAc(b1-3)]Gal(b1-4)Glc
# How it was run: as §1
# [15] = molecular target: Gal(b1-3)GlcNAc(b1-6)Gal(b1-4)GlcNAc
# How it was run: as §1
# [16] = molecular target: Gal(b1-3)[GlcNAc(b1-6)]GalNAc
# How it was run: as §1
# [17] = molecular target: Gal(b1-3)[Neu5Ac(a2-6)]GlcNAc(b1-6)Gal(b1-4)Glc
# How it was run: as §1
# [18] = molecular target: Gal(b1-4)GlcNAc(b1-2)Man(a1-3)[Gal(b1-4)GlcNAc(b1-2)Man(a1-6)]Man(b1-4)GlcNAc(b1-4)GlcNAc
# How it was run: as §1
# [19] = molecular target: Gal(b1-4)GlcNAc(b1-2)Man(a1-6)[GlcNAc(b1-2)Man(a1-3)]Man(b1-4)GlcNAc(b1-4)GlcNAc
# How it was run: as §1
# [20] = molecular target: Gal(b1-4)GlcNAc(b1-3)Gal(b1-4)GlcNAc(b1-2)[Gal(b1-4)GlcNAc(b1-3)Gal(b1-4)GlcNAc(b1-6)]Man(a1-6)[Gal(b1-4)GlcNAc(b1-3)Gal(b1-4)GlcNAc(b1-2)Man(a1-3)]Man(b1-4)GlcNAc(b1-4)GlcNAc
# How it was run: as §1
# [21] = molecular target: Gal(b1-4)GlcNAc(b1-3)Gal(b1-4)GlcNAc(b1-3)Gal(b1-4)GlcNAc(b1-3)Gal(b1-4)GlcNAc(b1-2)Man(a1-3)[Gal(b1-4)GlcNAc(b1-3)Gal(b1-4)GlcNAc(b1-3)Gal(b1-4)GlcNAc(b1-3)Gal(b1-4)GlcNAc(b1-2)Man(a1-6)]Man(b1-4)GlcNAc(b1-4)GlcNAc
# How it was run: as §1
# [22] = molecular target: Gal(b1-4)GlcNAc(b1-3)Gal(b1-4)GlcNAc(b1-3)Gal(b1-4)GlcNAc(b1-3)Gal(b1-4)GlcNAc(b1-2)Man(a1-3)[Gal(b1-4)GlcNAc(b1-3)Gal(b1-4)GlcNAc(b1-3)Gal(b1-4)GlcNAc(b1-3)Gal(b1-4)GlcNAc(b1-2)Man(a1-6)]Man(b1-4)GlcNAc(b1-4)[Fuc(a1-6)]GlcNAc
# How it was run: as §1
# [23] = molecular target: Gal3S(b1-3)[Fuc(a1-4)]GlcNAc
# How it was run: as §1
# [24] = molecular target: Gal3S(b1-4)[Fuc(a1-3)]GlcNAc6S
# How it was run: as §1
# [25] = molecular target: Gal4S(b1-4)GlcNAc
# How it was run: as §1
# [26] = molecular target: Gal6S(b1-3)GlcNAc6S
# How it was run: as §1
# [27] = molecular target: Gal6S(b1-4)Glc
# How it was run: as §1
# [28] = molecular target: Gal6S(b1-4)GlcNAc6S
# How it was run: as §1
# [29] = molecular target: GalNAc(b1-3)Gal
# How it was run: as §1
# [30] = molecular target: GalNAc(b1-3)Gal(a1-6)Gal(b1-4)Glc
# How it was run: as §1
# [31] = molecular target: Glc(a1-6)Glc(a1-6)Glc
# How it was run: as §1
# [32] = molecular target: GlcNAc(a1-4)Gal(b1-4)GalNAc
# How it was run: as §1
# [33] = molecular target: GlcNAc(b1-2)Man(a1-3)[GlcNAc(b1-2)Man(a1-6)]Man(b1-4)GlcNAc(b1-4)GlcNAc
# How it was run: as §1
# [34] = molecular target: GlcNAc(b1-2)Man(a1-3)[GlcNAc(b1-4)][GlcNAc(b1-2)Man(a1-6)]Man(b1-4)GlcNAc(b1-4)GlcNAc
# How it was run: as §1
# [35] = molecular target: GlcNAc(b1-2)Man(a1-3)[GlcNAc(b1-4)][GlcNAc(b1-2)Man(a1-6)]Man(b1-4)GlcNAc(b1-4)[Fuc(a1-6)]GlcNAc
# How it was run: as §1
# [36] = molecular target: GlcNAc(b1-2)[GlcNAc(b1-4)]Man(a1-3)[GlcNAc(b1-2)Man(a1-6)]Man(b1-4)GlcNAc(b1-4)GlcNAc
# How it was run: as §1
# [37] = molecular target: GlcNAc(b1-2)[GlcNAc(b1-6)]Man(a1-6)[GlcNAc(b1-2)Man(a1-3)]Man(b1-4)GlcNAc(b1-4)GlcNAc
# How it was run: as §1
# [38] = molecular target: GlcNAc(b1-2)[GlcNAc(b1-6)]Man(a1-6)[GlcNAc(b1-2)Man(a1-3)]Man(b1-4)GlcNAc(b1-4)[Fuc(a1-6)]GlcNAc
# How it was run: as §1
# [39] = molecular target: GlcNAc(b1-3)Gal(b1-4)Glc
# How it was run: as §1
# [40] = molecular target: GlcNAc(b1-3)Gal(b1-4)GlcNAc(b1-3)[GlcNAc(b1-3)Gal(b1-4)GlcNAc(b1-3)]GalNAc
# How it was run: as §1
# [41] = molecular target: Kdn(a2-6)Gal(b1-4)GlcNAc
# How it was run: as §1
# [42] = molecular target: Neu5Ac(a2-3)Gal(b1-3)GalNAc(b1-4)[Neu5Ac(a2-3)]Gal(b1-4)Glc
# How it was run: as §1
# [43] = molecular target: Neu5Ac(a2-3)Gal(b1-3)[Fuc(a1-4)]GlcNAc
# How it was run: as §1
# [44] = molecular target: Neu5Ac(a2-3)Gal(b1-4)GlcNAc(b1-2)Man(a1-3)[GlcNAc(b1-4)][Neu5Ac(a2-3)Gal(b1-4)GlcNAc(b1-2)Man(a1-6)]Man(b1-4)GlcNAc(b1-4)GlcNAc
# How it was run: as §1
# [45] = molecular target: Neu5Ac(a2-3)Gal(b1-4)[Fuc(a1-3)]GlcNAc(b1-3)GalNAc
# How it was run: as §1
# [46] = molecular target: Neu5Ac(a2-3)GalNAc(b1-4)GlcNAc
# How it was run: as §1
# [47] = molecular target: Neu5Ac(a2-6)Gal(b1-4)GlcNAc(b1-2)Man(a1-3)[GlcNAc(b1-2)Man(a1-6)]Man(b1-4)GlcNAc(b1-4)GlcNAc
# How it was run: as §1
# [48] = molecular target: Neu5Ac(a2-6)Gal(b1-4)GlcNAc(b1-2)Man(a1-6)[GlcNAc(b1-2)Man(a1-3)]Man(b1-4)GlcNAc(b1-4)GlcNAc
# How it was run: as §1
# [49] = molecular target: Neu5Ac(a2-6)Gal(b1-4)GlcNAc(b1-2)[Neu5Ac(a2-6)Gal(b1-4)GlcNAc(b1-4)]Man(a1-3)[GlcNAc(b1-4)][Neu5Ac(a2-6)Gal(b1-4)GlcNAc(b1-2)[Neu5Ac(a2-6)Gal(b1-4)GlcNAc(b1-6)]Man(a1-6)]Man(b1-4)GlcNAc(b1-4)GlcNAc
# How it was run: as §1
# [50] = molecular target: Neu5Ac(a2-6)Gal(b1-4)GlcNAc(b1-6)[Gal(b1-3)]GalNAc
# How it was run: as §1
# [51] = molecular target: Neu5Ac(a2-8)Neu5Ac(a2-8)Neu5Ac(a2-3)Gal(b1-4)Glc
# How it was run: as §1
# [52] = molecular target: Neu5Ac(b2-6)GalNAc
# How it was run: as §1
binder,measurement,setting,value
"LSECtin (Homo sapiens), Q6UXB4 (protein) MDTTRYSKWGGSSEEVPGGPWGRWVHWSRRPLFLALAVLVTTVLWAVILSILLSKASTERAALLDGHDLLRTNASKQTAALGALKEEVGDCHSCCSGTQAQLQTTRAELGEAQAKLMEQESALRELRERVTQGLAEAGRGREDVRTELFRALEAVRLQNNSCEPCPTSWLSFEGSCYFFSVPKTTWAAAQDHCADASAHLVIVGGLDEQGFLTRNTRGRGYWLGLRAVRHLGKVQGYQWVDGVSLSFSHWNQGEPNDAWGRENCVMMLHTGLWNDAPCDSEKDGWICEKRHNC",glycan array binding signal (z-score),[1],-0.224
same,glycan array binding signal (z-score),[2],-0.125
same,glycan array binding signal (z-score),[3],-0.129
same,glycan array binding signal (z-score),[4],-0.157
same,glycan array binding signal (z-score),[5],-0.129
same,glycan array binding signal (z-score),[6],-0.135
same,glycan array binding signal (z-score),[7],2.77
same,glycan array binding signal (z-score),[8],-0.124
same,glycan array binding signal (z-score),[9],4.05
same,glycan array binding signal (z-score),[10],-0.206
same,glycan array binding signal (z-score),[11],0.114
same,glycan array binding signal (z-score),[12],-0.084
same,glycan array binding signal (z-score),[13],-0.127
same,glycan array binding signal (z-score),[14],-0.13
same,glycan array binding signal (z-score),[15],-0.137
same,glycan array binding signal (z-score),[16],0.004
same,glycan array binding signal (z-score),[17],-0.085
same,glycan array binding signal (z-score),[18],-0.21
same,glycan array binding signal (z-score),[19],5.9
same,glycan array binding signal (z-score),[20],-0.139
same,glycan array binding signal (z-score),[21],-0.133
same,glycan array binding signal (z-score),[22],-0.123
same,glycan array binding signal (z-score),[23],-0.158
same,glycan array binding signal (z-score),[24],-0.133
same,glycan array binding signal (z-score),[25],-0.143
same,glycan array binding signal (z-score),[26],-0.136
same,glycan array binding signal (z-score),[27],-0.141
same,glycan array binding signal (z-score),[28],-0.109
same,glycan array binding signal (z-score),[29],-0.182
same,glycan array binding signal (z-score),[30],-0.134
same,glycan array binding signal (z-score),[31],-0.232
same,glycan array binding signal (z-score),[32],3.23
same,glycan array binding signal (z-score),[33],6.75
same,glycan array binding signal (z-score),[34],6.57
same,glycan array binding signal (z-score),[35],6.3
same,glycan array binding signal (z-score),[36],3.06
same,glycan array binding signal (z-score),[37],7.17
same,glycan array binding signal (z-score),[38],9.94
same,glycan array binding signal (z-score),[39],-0.109
same,glycan array binding signal (z-score),[40],-0.126
same,glycan array binding signal (z-score),[41],-0.149
same,glycan array binding signal (z-score),[42],-0.231
same,glycan array binding signal (z-score),[43],-0.079
same,glycan array binding signal (z-score),[44],-0.14
same,glycan array binding signal (z-score),[45],4.08
same,glycan array binding signal (z-score),[46],-0.22
same,glycan array binding signal (z-score),[47],0.942
same,glycan array binding signal (z-score),[48],5.06
same,glycan array binding signal (z-score),[49],-0.133
same,glycan array binding signal (z-score),[50],-0.137
same,glycan array binding signal (z-score),[51],-0.117
same,glycan array binding signal (z-score),[52],-0.124
